From PubChem
697 NFkB inh: inhibitors of the PMA/ionomycin-induced NF-kB reporter in 697 B cells. 0.33% of 330,000 active. inhibition, % at 4 µM. AID 435022. 697 B-cell NF-kB luciferase reporter, 16 h; in the data active means inhibition above about 35%
aSyn UTR inh: 5' untranslated region of α-synuclein, MLPCN primary screen. alpha-synuclein 5'UTR reporter, inhibitor activity. AID 1813. inhibition, % (tested at 7.5 µM). 0.82% of 300,000 active; in the data active means inhibition above about 60%;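 further: H4 neuroglioblastoma cells stably carrying SNCA 5'UTR luciferase fusion; 0% = DMSO wells and 100% = positive control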
KLF5 inhibitor: suppresses KLF5 promoter-driven expression. DLD-1 KLF5 promoter-luciferase reporter, luminescence. inhibition, % at 5 µM. 0.23% of 290,000 active;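 active means inhibition above a per-plate limit of that plate's mean compound inhibition plus 3 SD, cut at about 60% in these data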;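 further: 0% = DMSO wells and 100% = LY294002 at 200 µM; higher means less KLF5 promoter-driven luciferase light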
Gli-Sufu antag: Gli-Sufu pathway antagonism; Sufu-KO-LIGHT fibroblasts, Gli luciferase reporter luminescence; inhibition, % at 5 µM; 0.74% of 340,000 active; AID 588413;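 active means inhibition above about 55%, limit read from the data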;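 further: 0% = DMSO-treated cells and 100% = wells with medium but no cells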
Mdm2 MdmX PPI: inhibitors of human Mdm2/MdmX interaction; 3% of 330,000 active; inhibition, % at 8 µM; SaOS-2 split-luciferase Mdm2/MdmX complementation, luminescence; AID 485346;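 active means inhibition of at least 50% at 8 µM in the primary screen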
Jurkat NFkB inh: lowers PMA/ionomycin-induced NF-kB signal in Jurkat cells. PMA/ionomycin-induced NF-kB luciferase reporter, luminescence. inhibition, % at 4 µM. 0.53% of 330,000 active. AID 435003; in the data active means inhibition above about 50%
Jurkat NFkB conf: inhibitors of the PMA/ionomycin-induced NF-kB reporter in Jurkat cells, retest; shares compounds with Jurkat NFkB inh; Jurkat NF-kB luciferase, 16 h; inhibition, % at 4 µM; 27% of 2,700 active; AID 435020;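 active means inhibition reaching about 45% at 4 µM in either replicate, limit read from the data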;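 further: plate controls were PMA/ionomycin stimulated DMSO wells for no effect and unstimulated DMSO wells for full effect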
697 NFkB conf: inhibitors of the PMA/ionomycin-induced NF-kB reporter in 697 B cells, retest. 35% of 2,000 active. 697 B-cell NF-kB luciferase, 16 h. inhibition, % at 4 µM. shares compounds with 697 NFkB inh; in the data active means inhibition mostly above about 28%, no sharp cut-off; inactive means mostly below about 22%
Starred values were filed as active, the others as inactive; · = no result given. A selection: hits, their analogues and other compounds. The true share with any hit is near 4.1%.

SMILES | 697 NFkB inh | aSyn UTR inh | KLF5 inhibitor | Gli-Sufu antag | Mdm2 MdmX PPI | Jurkat NFkB inh | Jurkat NFkB conf | 697 NFkB conf
C=CCn1c(SCC(=O)c2ccccc2)nnc1-c1ccc2c(c1)OCO2 | 20.0 | · | -13.8 | -30.7 | 1.7 | 22.1 | · | ·
CCCCOC(=O)Nc1nc2ccccc2s1 | -143.9 | -252.5 | -74.0 | -92.7 | -116.9 | -155.3 | -104.6 | ·
Cc1cccn2cc(-c3cc4ccccc4oc3=O)nc12 | -204.9 | -44.8 | -30.7 | -75.0 | 17.4 | -152.3 | -81.2 | ·
CCc1cccc(CC)c1NC(=S)N1CCn2cccc2C1c1cccnc1 (stereo not given) | -2.0 | 21.4 | -3.9 | -18.1 | -4.2 | 6.7 | · | ·
COc1ccc(S(=O)(=O)NC(C(=O)OCC(=O)Nc2ccc(N3CCOCC3)cc2)C(C)C)cc1 (stereo not given) | · | · | · | 6.7 | · | · | · | ·
CCOC(=O)c1ccc(CNC(=O)Cn2nnc(-c3ccccc3)n2)o1 | 4.8 | 0.9 | -17.9 | -19.5 | 5.6 | 1.5 | · | ·
CN(C)N=Nc1ccc(-c2cn(Cc3ccccc3)cn2)cc1 | -68.1 | -74.2 | -104.2 | -33.4 | -2.7 | -58.2 | · | ·
Cc1ccc(C(=O)NC(=S)N2CCN(C)CC2)cc1 | -15.7 | -21.6 | -2.4 | -2.0 | -16.5 | 3.5 | · | ·
Cc1cccnc1Nc1nc(-c2ccccc2)cs1 | -252.1 | -128.3 | -135.4 | -99.2 | -219.4 | -151.8 | -93.2 | -232.3
CC(C)c1ccc(-c2nnn(CCC(=O)O)n2)cc1 | 70.5* | 118.0* | 33.1 | 40.2 | 15.5 | 60.2* | 62.0* | 70.0*
N=c1c2c(ncn1CCN1CCOCC1)Oc1ccc3ccccc3c1C2c1ccccc1 (stereo not given) | -10.4 | -1.6 | -15.2 | 7.5 | 39.6 | -6.2 | · | ·
CCc1cc(C(=O)NC2CCCc3c2cnn3-c2cccc(C)c2C)n(C)n1 (stereo not given) | 34.6 | 42.3 | 0.5 | 82.5* | 8.9 | 78.8* | 76.5* | ·
Cc1cnc(NC(=O)COc2ccc3c(c2)CCC3)s1 | -12.5 | -27.9 | -111.5 | -115.2 | 26.0 | -151.9 | -87.2 | ·
CC(C)CNC(=O)c1cc(S(=O)(=O)N2CCOCC2)ccc1N1CCCC1 | 6.9 | -5.2 | -40.5 | -2.0 | 8.6 | 6.3 | · | ·
Cc1ccc(-c2nnn(CCOc3cccc(Br)c3)n2)cc1 | 10.2 | -12.0 | 9.9 | 0.1 | -9.6 | -4.3 | · | ·
CC(C)(O)c1[nH]c2ccc(C#N)cc2c1C(C)(C)O | 59.0* | -29.5 | -7.1 | 1.4 | 17.1 | 62.9* | 88.1* | 59.8*
CCN1CCN(c2ccc(S(=O)(=O)N3CCOCC3)cc2NC(=O)/C=C/c2ccc(C)cc2)CC1 | 5.2 | -18.4 | · | 27.6 | 25.7 | 3.6 | · | ·
CC(=O)Nc1ccc(NC(=O)[C@@H](NC(=O)N2C[C@H]3C[C@@H](C2)c2cccc(=O)n2C3)C(C)C)cc1 | 10.1 | 2.5 | -5.7 | 8.5 | -0.5 | 2.9 | · | ·
CCCS(=O)(=O)c1c(S(=O)(=O)CCC)c2c(C)cccn2c1C(N)=O | -0.2 | 2.5 | -23.5 | 0.6 | -7.9 | 11.8 | · | ·
Cc1cccc2cc(/C=N/Nc3ccc(C(=O)O)cc3)c(Cl)nc12 | -309.2 | -196.6 | -127.9 | -134.4 | -87.0 | -75.6 | · | -246.6
Clc1ccccc1Nc1nc(-c2cccnc2)cs1 | -269.6 | -185.3 | -180.8 | -56.5 | -196.1 | -189.0 | -96.3 | -209.9
Nc1c2c(nc3sc4c(c13)CCCCC4)CCCCC2 | -259.7 | -38.3 | -210.6 | -90.0 | -93.3 | -177.2 | -97.6 | -203.5
Nc1cccc(-c2nc3ccccc3s2)c1 | -127.7 | -66.5 | -110.6 | -101.9 | -156.5 | -101.9 | · | ·
CC(=O)Oc1ccc(-c2csc(Nc3cccc(C)n3)n2)cc1 | -134.8 | -250.1 | -250.2 | -70.3 | -142.6 | -150.9 | -79.9 | ·
CNC(=O)COc1coc(CN2CCN(c3cccc(Cl)c3)CC2)cc1=O | -5.7 | 4.5 | -11.2 | 48.4 | 20.2 | -12.2 | · | ·
NC(N)=NC(N)=Nc1ccc2ccccc2c1 | -6.3 | 2.4 | -17.7 | 4.8 | 12.8 | 11.2 | · | ·
Cc1cccc(C(=O)OCC(=O)NC2CC2)c1O | -4.7 | · | · | -2.1 | 11.5 | -13.2 | · | ·
O=C(/C=C\Nc1cccc(F)c1)c1ccc2c(c1)OCO2 | -411.0 | 53.7 | -5.8 | -160.7 | -26.7 | -170.9 | -141.6 | -228.4
Cc1ccc(C(=O)C(C)OC(=O)c2ccccc2[N+](=O)[O-])cc1 (stereo not given) | -270.6 | -157.7 | -145.3 | -80.8 | -86.7 | -115.1 | · | -209.9
Cc1cc(NC(=O)c2ccccc2)n(-c2nc3ccccc3[nH]2)n1 | 4.3 | 14.3 | -0.3 | -6.0 | 38.8 | 0.6 | · | ·
